TRb SRC2 PPI: disrupts binding of human TR beta to SRC2; TRbeta-SRC2 peptide binding, fluorescence polarization; receptor liganded with 1 µM T3; Potency, µM (doses to about 106 µM), for the others: top-dose activity change, negative = inhibition, actives largely listed as inhibitors; 280,000 compounds, 0.065% hits; active = well fitted inhibition curve with a large enough effect; inconclusive = small, poorly fitted or top-dose-only effect, or effect the other way;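 note: potency is the fitted concentration of half-maximal effect; plate controls were bound peptide for no effect and peptide without receptor for full effect; nearly all actives have a fitted effect of over 50% in size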
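TRb LBD 0.6 uM + Texas Red SRC2 peptide 20 nM, 1 uM T3, Tris buffer w/ 5% DMSO; compound pinned, 5 h RT; FP read ex 555/em 632; normalized to unbound and bound controls.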
CXXC DNA block: inhibitors of human MLL CXXC domain-DNA interaction | Potency, µM (top dose mostly 115 µM), for inactives: at the highest dose activity change, negative = inhibition, most hits filed as inhibitors | 290,000 compounds, 0.037% hits | MLL-CXXC / FITC-HOXA9 DNA fluorescence polarization | Q03164; active = well fitted inhibition curve with a large enough effect in the polarisation, with a control signal flat, not every such curve was filed as active; inconclusive = small, poorly fitted or top-dose-only effect, or effect the other way, or a change in a side signal; inactive = no such curve, though single readings can be large or run the other way; the % refers to the polarisation; note: potency is the fitted concentration of half-maximal effect
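Purified MLL-CXXC (added from a 7 uM solution) was preincubated 5 min at ambient with pinned compounds in 50 mM Tris-HCl pH 7.5, 50 mM NaCl, 1 mM DTT, 0.05% BSA. Fluorescein-labeled HOX-A9 DNA (50 nM solution) followed, 30 min, then polarization read.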
RGS12 GoLoco inh: inhibitors of human Gai1-RGS12 GoLoco interaction (red fluorophore) | 230,000 compounds, 0.44% hits | AID 880 | P63096 | Gai1:RGS12 GoLoco peptide FP, rhodamine, 10 min | Potency, µM (top dose mostly 61.6 µM), for inactives: at the highest dose activity, negative = inhibition, most hits filed as inhibitors; active = well fitted inhibition curve with a large enough effect, not every such curve was filed as active; inactive = no such curve, though single readings can be large or run the other way; note: potency is the fitted concentration of half-maximal effect; % is set by controls: 0 for no effect and ±100 for the full control effect; nearly all actives have a fitted effect of over 30% in size
Menin MLL FP FL: menin-MLL binding inhibition, fluorescein peptide. Fluorescence polarization, fluorescein-MLL peptide displacement from menin. FP activity change, % at 61.4 µM. 290,000 tested, under 10 active. AID 1766; active = well fitted curve in the direction sought with a large enough effect in the polarisation, not every such curve was filed as active; inconclusive = small, poorly fitted or top-dose-only effect, or effect the other way, or a change in a side signal; inactive = no such curve, though single readings can be large or run the other way; the % refers to the polarisation; note: % of control where 0% means no effect
Menin-MLL TR inh: displaces Texas Red mutant MLL peptide from human menin; Menin + Texas Red MLL mutant peptide, fluorescence polarization; 270,000 compounds, 0.23% hits; Potency, µM (highest dose often 61.6 µM), for inactives: at the highest dose FP activity change, negative = inhibition, usual class: inhibitors; active = well fitted inhibition curve with a large enough effect in the polarisation, with a control signal flat, not every such curve was filed as active; inconclusive = small, poorly fitted or top-dose-only effect, or effect the other way, or a change in a side signal; inactive = no such curve, though single readings can be large or run the other way; the % refers to the polarisation; note: potency is the fitted concentration of half-maximal effect; % of control where 0% means no effect
Target sequence (O00255 whole entry, looked up): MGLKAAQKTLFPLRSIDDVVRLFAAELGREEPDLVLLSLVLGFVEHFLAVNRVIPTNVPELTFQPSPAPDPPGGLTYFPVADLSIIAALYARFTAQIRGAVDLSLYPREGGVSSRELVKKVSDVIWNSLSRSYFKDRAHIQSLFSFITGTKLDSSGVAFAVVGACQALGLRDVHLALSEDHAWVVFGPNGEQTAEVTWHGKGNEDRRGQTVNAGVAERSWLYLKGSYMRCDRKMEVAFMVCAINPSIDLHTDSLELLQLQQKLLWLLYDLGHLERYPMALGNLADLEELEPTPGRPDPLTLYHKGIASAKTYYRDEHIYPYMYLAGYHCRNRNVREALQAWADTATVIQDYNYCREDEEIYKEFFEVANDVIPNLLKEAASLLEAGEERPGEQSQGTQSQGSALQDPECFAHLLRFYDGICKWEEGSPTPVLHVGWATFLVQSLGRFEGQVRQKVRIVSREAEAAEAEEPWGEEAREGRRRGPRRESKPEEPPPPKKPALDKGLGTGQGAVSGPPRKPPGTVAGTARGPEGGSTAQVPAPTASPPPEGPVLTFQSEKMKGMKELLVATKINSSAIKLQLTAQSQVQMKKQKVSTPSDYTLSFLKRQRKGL
TR SRC2 fluor cs: Texas Red fluorescence interference in TRb-SRC2 counter-screen; TRb/SRC2 Texas Red total fluorescence interference; Potency, µM (titrated, usually from 106 µM), inactives show top-dose fluorescence change, negative = quenching; 280,000 compounds, 0.29% hits; AID 1479; active = well fitted curve in either direction with a large enough effect; inconclusive = small, poorly fitted or top-dose-only effect; note: potency is the fitted concentration of half-maximal effect; % is set by controls: 0 for no effect and ±100 for the full control effect
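Human TRb ligand-binding domain at 0.6 uM with 20 nM Texas Red SRC2 peptide in Tris buffer containing 1 uM T3 and 5% DMSO, incubated with compound 5 h at ambient temperature. Total fluorescence (555/632 nm) calculated as parallel + 2 × perpendicular.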
The depositor's hits bear a star; u = inconclusive; x = no result shown; ! = not confirmed by another sample; [ ] = dose if it differs, or a comment. In the library only some 0.5% were active in any assay of this set; here they are far more common.

SMILES | TRb SRC2 PPI | CXXC DNA block | RGS12 GoLoco inh | Menin MLL FP FL | Menin-MLL TR inh | TR SRC2 fluor cs
Cc1ccc(NC(=O)C2CCCN2S(=O)(=O)c2cccc3nsnc23)cc1Cl (stereo not drawn) | 3% | x | x | x | x | -1%
Cc1csc(NC(=O)CSc2nnc(NC(=O)COc3ccc(Cl)cc3)s2)n1 | -1%[53 µM] | 13% | 37% | 18 | 25µM* | -3%[53 µM]
Cc1ccc(C)c(NC(=O)C(c2ccccc2)N2Cc3ccccc3C2=O)c1 (stereo not drawn) | -29% | x | x | x | x | 100µM*[quencher]
CCOC(=O)c1c(CSc2ccccc2)n(C)c2cc(Br)c(O)c(CN(C)C)c12 | 7% | 10% | 22µM* | 2 | x | 1%
Oc1ccc(N=Cc2ccc(O)c(O)c2)cc1 | 1% | -22% | 16µM* | 4 | u | -7%
CSc1c(C#N)c(N)nc2sc(C(=O)c3ccccc3)c(N)c12 | 4% | u | 3% | u | x | 1%
CCCCCCNC(=O)N[C@H](C(=O)NCCC[C@H]1CN2C(=NC[C@H]2C)N1CCC(c1ccccc1)c1ccccc1)C(C)O (stereo partly drawn) | 4% | 5% | 10µM* | -1 | x | 1%
CSc1ccc(Cl)cc1 | 9%[201 µM] | x | x | x | x | -6%[201 µM]
Cc1ccccc1CN1CCC(CNc2ncnc3onc(-c4ccc(F)cc4)c23)CC1 | -19% | x | x | x | x | 0.071µM*[quencher]
CCN(Cc1ccccc1)c1ccc(/C=N/NS(=O)(=O)c2cccc([N+](=O)[O-])c2)cc1 | 0% | -2% | 21% | x | u | 4%
O=S(=O)(Nc1cccc2cccnc12)c1ccccc1O | -9% | x | x | -2 | 30% | 0%
C[C@@H]1CN=C2N(CCNC(=O)CCC3CCCCC3)[C@H](Cc3ccc(O)cc3)CN21 | -1% | 11% | -7% | -5 | -1% | 0%
CCCCN(CCCC)CCCCCCN(CCCC)CCCC | 0%[201 µM] | x | x | x | x | 3%[201 µM]
Cn1c(=O)[nH]c(=O)n(C2CCCCC2)c1=O | -3%[201 µM] | x | x | x | x | 0%[201 µM]
O=C(NO)c1ccccc1 | 10% | x | 28µM* | x | x | -4%
CCOP(=O)(OCC)c1nc(-c2ccccc2)oc1N1CCCCC1 | x | 7% | x | 4 | 32µM* | x
CCN(CC)CCNC(=O)c1cc2c(-c3ccc(Cl)cc3)nn(C)c2s1 | 6% | -16% | 66% | -1 | -20% | 0%
Cc1ccc2c(N)c(C)ccc2c1 | -3% | -10% | 7% | 5 | 29% | 0%
CCCSc1ncc(Cl)c(C(=O)N(Cc2cccc(Cl)c2)C2CCS(=O)(=O)C2)n1 (stereo not drawn) | -1% | x | x | x | x | 9%
COC(=O)c1c(-n2c(C)cc(C=O)c2C)sc2c1CCCC2 | 2% | 24% | 13% | 3 | 28µM* | -1%
Cc1ccc(-c2nn3c(=O)cc(CN4CCN(C(=O)Nc5cc(Cl)ccc5C)CC4)nc3s2)cc1 | -1% | x | x | x | x | -4%
O=Cc1ccccc1C=O | u | u | 6% | 10 | 31% | 40µM*[quencher]
COC(=O)c1c(NC(=O)CCCOc2ccc(C(C)(C)C)cc2)sc2c1C(C(=O)OC)CC2 (stereo not drawn) | 6% | x | x | x | x | -1%
CC1OC23CCCCC2C(C#N)(C(=N)O3)C1(C#N)C#N (stereo not drawn) | -12% | u | -31% | -1 | 3% | 3%
COc1cc(OC)cc(C(=O)NC(=S)NNC(=O)Cc2cccs2)c1 | u | -5% | -5% | 4 | 9% | 0.32µM*[quencher]
SMILES | TRb SRC2 PPI | CXXC DNA block | RGS12 GoLoco inh | Menin MLL FP FL | Menin-MLL TR inh | TR SRC2 fluor cs
CCc1cccc(C)c1NC(=O)CSc1nc2ccc(N3C(=O)c4ccccc4C3=O)cc2s1 | -12% | 14% | 7% | 8 | u | -2%
O=C(Nc1ccc2nc(-c3ccco3)c(-c3ccco3)nc2c1)NC1CC1 | 11% | u | 2% | u | u | 35µM*[quencher]
O=C(O)CCCCCNc1ccc2nsnc2c1[N+](=O)[O-] | -12%[53 µM] | -2% | -1% | 2 | 3% | 35µM*[quencher]
CCNC(=O)c1c(NC(=O)Cc2coc3cc(C)cc(C)c23)sc2c1CCCC2 | 3% | x | x | x | x | 7%
O=C(O)c1cccc(N2C(=O)c3cc([N+](=O)[O-])cc4cc([N+](=O)[O-])cc(c34)C2=O)c1 | x | 32µM* | x | 11 | u | x
S=C([S-])NCCNC(=S)[S-].[Zn+2] | u | x | 45% | x | x | u
COc1cc(O)c2c(=O)c(O)c(-c3ccc(O)c(O)c3)oc2c1 | 8% | x | -6% | u | u | 50µM*[quencher]
COc1ccc(CCNC(=O)c2ccc3nc(-c4ccco4)c(-c4ccco4)nc3c2)cc1OC | u | 10% | 27% | 9 | u | 11µM*[quencher]
CCOC(=O)c1cc(S(=O)(=O)NCc2ccc(Cl)cc2)[nH]n1 | 9% | x | x | x | x | -4%
CCN1C(=O)CCCc2ccccc21 | -5% | 4% | 7% | -1 | -1% | 1%
COc1cc(SSc2cc(OC)cc([N+](=O)[O-])c2N)c(N)c([N+](=O)[O-])c1 | 4% | 4% | 10µM* | u | u | -3%
CCOC(=O)CC(O)(CC(=O)OCC)C(=O)OCC | -3%[201 µM] | x | x | x | x | 0%[201 µM]
Cc1cc(C)c2c(=O)cc(C(=O)Nc3ccc(S(=O)(=O)Nc4onc(C)c4C)cc3)oc2c1 | 13% | x | x | x | x | 126µM*[quencher]
CSc1nsc(/C=C/Nc2ccc(O)cc2C)c1C#N | 45µM* | 27% | -49% | u | u | 50µM*[fluorescent]
COc1cccc(-c2[nH]c3c(c2-c2c(-n4cccc4)n(C)c(=O)[nH]c2=O)c(=O)[nH]c(=O)n3C)c1 | 2% | x | x | x | x | 2%
CCOC(=O)c1sc(NC(=O)CN2C(=O)c3cccc4cccc(c34)C2=O)nc1C | -6% | 26% | 9% | -1 | 4µM* | -3%
CCCCOc1ccc(C(=O)CCN2CCOCC2)cc1 | 5.6µM* | u | 1% | 0 | -11% | -4%
COc1ccc(NC(=O)c2nn(C)c3c2CS(=O)(=O)c2ccccc2-3)cc1 | x | 3% | x | -2 | -9% | x
Cn1nc(C(=O)N2CCN(c3ccc(Cl)cc3)CC2)c2c1-c1ccccc1S(=O)(=O)C2 | -4% | -1% | x | x | x | 13%
S=c1nc(-c2ccccc2)n(-c2ccccc2)[nH]1 | x | -2% | x | -4 | 0% | x
CCOc1ccccc1-n1nnnc1SCC(=O)Nc1cc2oc3ccccc3c2cc1OC | -5% | 33% | 13% | 6 | 10µM* | -3%
CC(C)CC(=O)n1nc(-c2ccco2)nc1NCc1ccc(Cl)cc1 | 5% | x | x | x | x | -9%
Cc1ccc(NCc2cc3cc4c(cc3n(CC(=O)Nc3ccc(C)cc3)c2=O)OCCO4)cc1 | 4% | x | x | x | x | 1%
CC(Sc1ccc(Cl)cc1)C(=O)Nc1ccccc1-c1ccccc1 (stereo not drawn) | -12%[53 µM] | 27% | -10% | 2 | -8% | 25µM*[quencher]
CCN(Cc1ccccc1)C(=O)c1c(C)oc2ncn(C)c(=O)c12 | 4% | x | x | x | x | 3%
Cc1cc(C)cc(N=C2NC(=O)/C(=C/c3cccs3)S2)c1 | 0% | 9% | 1.8µM* | 12 | 1% | -7%
Nc1ccc(-c2nc3ccc(N)cc3s2)cc1 | 5% | -3% | -3% | 7 | x | -12%

Assay outcomes deposited in PubChem by National Center for Advancing Translational Sciences (NCATS).
